Reference: the supplement of paper PMC10849652
Targets with a hit are over-represented here; the source holds about 8,800 in all. About 0.5% of all pairs of compound and target were hits.

How the values were obtained:
Assay in all cases: log2 fold change, soluble protein after heating vs DMSO (PISA); higher = thermal stabilisation; K562 lysate, 10 uM; active = over 0.2 and 3.5 SD of the protein, either way, in both replicates (recomputed)
nilotinib = compound: Cc1cn(-c2cc(NC(=O)c3ccc(C)c(Nc4nccc(-c5cccnc5)n4)c3)cc(C(F)(F)F)c2)cn1 [nilotinib]
Outline: (§1)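 Dounce homogenisation of K562 pellets in PBS pH 7.4 with 1 mM MgCl2 produced a crude extract, used at 1 mg/mL protein. Exposure to 10 μM compound lasted 30 min, and aliquots were then heated for 3 min across 48°C-58°C, pooled and brought to 0.5% NP-40 at 4°C. The supernatant after 21,000xg for 90 min was quantified by TMTpro 16plex LC-MS/MS with channel sums equalised. Duplicate values are given as log-two fold change in thermal stability relative to solvent controls.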

[1] = compound: Cc1nc(Nc2n[nH]c3c2CN(C(=O)N[C@H](CN(C)C)c2ccccc2)C3(C)C)c2sccc2n1
Outline: as §1

dasatinib = compound: Cc1nc(Nc2ncc(C(=O)Nc3c(C)cccc3Cl)s2)cc(N2CCN(CCO)CC2)n1 [dasatinib]
Outline: as §1

[2] = compound: Cc1ncc(-c2ccnc(Nc3ccc(S(C)(=O)=O)cc3)n2)n1C(C)C
Outline: as §1

[3] = compound: Cn1cc(-c2ccc3c(c2)CCN3C(=O)Cc2cccc(C(F)(F)F)c2)c2c(N)ncnc21
Outline: as §1

quisinostat = compound: Cn1cc(CNCC2CCN(c3ncc(C(=O)NO)cn3)CC2)c2ccccc21 [quisinostat]
Outline: as §1

tipifarnib = compound: Cn1cncc1[C@@](N)(c1ccc(Cl)cc1)c1ccc2c(c1)c(-c1cccc(Cl)c1)cc(=O)n2C [tipifarnib]
Outline: as §1

[4] = compound: NC(=O)Nc1cc(-c2cccc(F)c2)sc1C(=O)N[C@H]1CCCNC1
Outline: as §1

[5] = compound: NC(=O)c1cnc(N[C@@H]2CCCC[C@@H]2N)nc1Nc1cccc(-n2nccn2)c1
Outline: as §1

[6] = compound: NC1(c2ccc(-c3nc4ccn5c(=O)[nH]nc5c4cc3-c3ccccc3)cc2)CCC1
Outline: as §1

Measured: log2 fold change

NUDT5 (UniProt Q9UKK9)
inactive: nilotinib 0.021 | [1] 0 | dasatinib 0.045 | [2] 0.008 | [3] -0.024 | quisinostat -0.016 | tipifarnib -0.013 | [4] -0.018 | [5] -0.013 | [6] -0.014

MTHFD1L (UniProt B7ZM99)
inactive: nilotinib -0.017 | [1] 0.028 | dasatinib -0.061 | [2] 0.002 | [3] 0.046 | quisinostat -0.055 | tipifarnib -0.01 | [4] 0.074 | [5] 0.019 | [6] -0.017

MTMR6 (UniProt Q9Y217)
inactive: nilotinib -0.04 | [1] 0.063 | dasatinib -0.036 | [2] -0.026 | [3] -0.076 | quisinostat -0.116 | tipifarnib -0.024 | [4] 0.086 | [5] -0.007 | [6] -0.032

NARF (UniProt Q9UHQ1)
inactive: nilotinib -0.029 | [1] 0.011 | dasatinib 0.01 | [2] -0.031 | [3] 0.014 | quisinostat -0.03 | tipifarnib -0.062 | [4] 0.017 | [5] -0.079 | [6] 0.005

OSBPL6 isoform 5 (UniProt Q9BZF3)
inactive: nilotinib 0.281 | [1] 0.018 | dasatinib -0.082 | [2] -0.045 | [3] 0.036 | quisinostat -0.07 | tipifarnib -0.003 | [4] 0.122 | [5] 0.007 | [6] -0.238

OAT (UniProt P04181)
inactive: nilotinib 0.012 | [1] -0.038 | dasatinib -0.033 | [2] 0.003 | [3] -0.012 | quisinostat -0.002 | tipifarnib 0.024 | [4] -0.01 | [5] 0.019 | [6] -0.018

NCAPH (UniProt Q15003)
inactive: nilotinib -0.033 | [1] 0 | dasatinib -0.03 | [2] -0.017 | [3] -0.017 | quisinostat 0.005 | tipifarnib 0.023 | [4] 0.013 | [5] 0.006 | [6] -0.017

NUF2 (UniProt Q9BZD4)
inactive: nilotinib -0.011 | [1] 0.002 | dasatinib -0.044 | [2] -0.005 | [3] 0.017 | quisinostat -0.012 | tipifarnib 0.003 | [4] 0.061 | [5] 0.013 | [6] -0.014

MT-ND1 (UniProt P03886)
inactive: nilotinib -0.054 | [1] 0.005 | dasatinib 0.018 | [2] -0.074 | [3] 0.035 | quisinostat -0.094 | tipifarnib -0.125 | [4] 0.033 | [5] -0.024 | [6] -0.059

OARD1 (UniProt Q9Y530)
Chain of UniProt Q9Y530 (Q9Y530 whole entry, looked up): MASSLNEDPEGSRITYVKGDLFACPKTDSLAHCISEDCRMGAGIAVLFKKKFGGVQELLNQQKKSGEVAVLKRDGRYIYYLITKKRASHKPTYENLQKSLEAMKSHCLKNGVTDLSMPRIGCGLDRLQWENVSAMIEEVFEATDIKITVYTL
inactive: nilotinib 0.015 | [1] 0.016 | dasatinib -0.031 | [2] 0.005 | [3] 0.071 | quisinostat -0.004 | tipifarnib -0.014 | [4] 0.036 | [5] -0.009 | [6] -0.006

NONO (UniProt Q15233)
Chain of UniProt Q15233 (Q15233 whole entry, looked up): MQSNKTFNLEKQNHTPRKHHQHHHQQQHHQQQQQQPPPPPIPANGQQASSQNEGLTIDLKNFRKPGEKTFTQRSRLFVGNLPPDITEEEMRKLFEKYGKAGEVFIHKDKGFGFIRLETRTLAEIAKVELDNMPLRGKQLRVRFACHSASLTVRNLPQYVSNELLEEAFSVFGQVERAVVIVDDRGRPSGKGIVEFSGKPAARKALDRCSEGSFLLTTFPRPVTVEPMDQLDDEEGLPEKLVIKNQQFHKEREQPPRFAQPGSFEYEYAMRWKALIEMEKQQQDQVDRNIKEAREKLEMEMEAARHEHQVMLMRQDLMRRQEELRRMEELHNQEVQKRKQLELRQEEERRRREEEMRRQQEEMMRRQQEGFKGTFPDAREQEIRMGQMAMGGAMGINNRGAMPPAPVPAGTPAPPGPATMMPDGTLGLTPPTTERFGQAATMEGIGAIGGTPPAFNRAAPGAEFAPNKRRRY
inactive: nilotinib -0.007 | [1] -0.011 | dasatinib -0.047 | [2] 0.007 | [3] 0.012 | quisinostat -0.004 | tipifarnib -0.007 | [4] 0.022 | [5] 0.008 | [6] -0.013

PAK1 (UniProt Q13153)
inactive: nilotinib 0.028 | [1] 0.02 | dasatinib 0.046 | [2] 0.012 | [3] -0.024 | quisinostat 0.044 | tipifarnib -0.053 | [4] -0.028 | [5] -0.025 | [6] -0.012

NMRAL1 (UniProt Q9HBL8)
inactive: nilotinib -0.017 | [1] 0.004 | dasatinib -0.035 | [2] -0.005 | [3] -0.039 | quisinostat 0.025 | tipifarnib 0.01 | [4] -0.021 | [5] 0.012 | [6] 0.045

OGFR (UniProt Q9NZT2)
inactive: nilotinib -0.016 | [1] 0.021 | dasatinib -0.022 | [2] -0.005 | [3] 0.042 | quisinostat -0.004 | tipifarnib 0.04 | [4] 0.02 | [5] -0.001 | [6] 0.028

NDC1 (UniProt Q9BTX1)
Chain of UniProt Q9BTX1 (Q9BTX1 whole entry, looked up): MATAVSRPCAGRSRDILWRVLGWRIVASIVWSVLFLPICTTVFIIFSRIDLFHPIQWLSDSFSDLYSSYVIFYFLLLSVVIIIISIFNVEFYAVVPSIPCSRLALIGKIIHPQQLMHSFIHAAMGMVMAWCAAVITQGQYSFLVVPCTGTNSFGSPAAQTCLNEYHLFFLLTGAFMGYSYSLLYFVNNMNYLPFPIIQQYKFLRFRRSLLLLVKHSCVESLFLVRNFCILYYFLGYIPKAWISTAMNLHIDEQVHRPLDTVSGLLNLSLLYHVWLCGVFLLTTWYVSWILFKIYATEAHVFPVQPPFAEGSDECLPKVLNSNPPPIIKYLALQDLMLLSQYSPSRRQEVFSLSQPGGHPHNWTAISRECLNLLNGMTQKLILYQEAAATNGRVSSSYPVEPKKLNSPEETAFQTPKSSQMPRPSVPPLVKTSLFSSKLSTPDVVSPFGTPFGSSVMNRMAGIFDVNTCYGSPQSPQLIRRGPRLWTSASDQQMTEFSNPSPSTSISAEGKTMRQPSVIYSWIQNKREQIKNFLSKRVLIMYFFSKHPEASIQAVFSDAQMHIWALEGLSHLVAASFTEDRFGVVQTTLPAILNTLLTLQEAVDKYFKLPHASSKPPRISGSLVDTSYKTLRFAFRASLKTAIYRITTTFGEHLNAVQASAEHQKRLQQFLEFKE
inactive: nilotinib -0.019 | [1] -0.006 | dasatinib -0.071 | [2] -0.018 | [3] 0.052 | quisinostat -0.03 | tipifarnib 0.009 | [4] 0 | [5] -0.01 | [6] -0.028

MYO9A isoform 4 (UniProt B2RTY4)
inactive: nilotinib 0.059 | [1] -0.044 | dasatinib -0.176 | [2] 0 | [3] 0.052 | quisinostat -0.074 | tipifarnib -0.005 | [4] 0.112 | [5] 0.039 | [6] -0.112

OGFOD2 (UniProt Q6N063)
Chain of UniProt Q6N063 (Q6N063 whole entry, looked up): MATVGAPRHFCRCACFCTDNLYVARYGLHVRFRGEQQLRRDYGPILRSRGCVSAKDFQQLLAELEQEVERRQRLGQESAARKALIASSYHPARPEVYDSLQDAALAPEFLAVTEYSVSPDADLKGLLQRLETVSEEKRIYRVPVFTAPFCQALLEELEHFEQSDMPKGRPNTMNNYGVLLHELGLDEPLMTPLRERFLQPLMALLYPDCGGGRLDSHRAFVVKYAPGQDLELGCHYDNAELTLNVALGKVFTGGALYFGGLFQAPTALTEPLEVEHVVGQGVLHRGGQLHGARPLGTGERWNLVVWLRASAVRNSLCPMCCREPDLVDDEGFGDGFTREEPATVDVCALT
inactive: nilotinib -0.002 | [1] 0.005 | dasatinib 0.006 | [2] 0.063 | [3] 0.048 | quisinostat 0.031 | tipifarnib 0.026 | [4] 0.049 | [5] -0.017 | [6] 0.049

NEDD8 (UniProt Q15843)
Chain of UniProt Q15843 (Q15843 whole entry, looked up): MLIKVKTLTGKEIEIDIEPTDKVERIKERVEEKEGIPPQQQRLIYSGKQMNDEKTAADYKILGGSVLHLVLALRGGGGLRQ
inactive: nilotinib 0.004 | [1] -0.073 | dasatinib 0.027 | [2] 0.103 | [3] -0.034 | quisinostat 0.034 | tipifarnib 0.066 | [4] -0.038 | [5] -0.057 | [6] 0.018

NCAPG2 (UniProt Q86XI2)
inactive: nilotinib -0.002 | [1] -0.035 | dasatinib -0.078 | [2] -0.024 | [3] -0.015 | quisinostat -0.092 | tipifarnib 0.003 | [4] 0.061 | [5] 0.045 | [6] -0.031

NAP1L5 (UniProt Q96NT1)
Chain of UniProt Q96NT1 (Q96NT1 whole entry, looked up): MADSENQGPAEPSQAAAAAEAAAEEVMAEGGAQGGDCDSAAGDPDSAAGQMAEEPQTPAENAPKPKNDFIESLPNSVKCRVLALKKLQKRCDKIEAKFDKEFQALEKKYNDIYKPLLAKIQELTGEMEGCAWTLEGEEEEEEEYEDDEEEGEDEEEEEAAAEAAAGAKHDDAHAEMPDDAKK
inactive: nilotinib -0.008 | [1] -0.053 | dasatinib 0.024 | [2] 0.045 | [3] 0.01 | quisinostat 0.068 | tipifarnib 0.054 | [4] -0.05 | [5] -0.049 | [6] 0.005

NEK9 (UniProt Q8TD19)
Chain of UniProt Q8TD19 (Q8TD19 whole entry, looked up): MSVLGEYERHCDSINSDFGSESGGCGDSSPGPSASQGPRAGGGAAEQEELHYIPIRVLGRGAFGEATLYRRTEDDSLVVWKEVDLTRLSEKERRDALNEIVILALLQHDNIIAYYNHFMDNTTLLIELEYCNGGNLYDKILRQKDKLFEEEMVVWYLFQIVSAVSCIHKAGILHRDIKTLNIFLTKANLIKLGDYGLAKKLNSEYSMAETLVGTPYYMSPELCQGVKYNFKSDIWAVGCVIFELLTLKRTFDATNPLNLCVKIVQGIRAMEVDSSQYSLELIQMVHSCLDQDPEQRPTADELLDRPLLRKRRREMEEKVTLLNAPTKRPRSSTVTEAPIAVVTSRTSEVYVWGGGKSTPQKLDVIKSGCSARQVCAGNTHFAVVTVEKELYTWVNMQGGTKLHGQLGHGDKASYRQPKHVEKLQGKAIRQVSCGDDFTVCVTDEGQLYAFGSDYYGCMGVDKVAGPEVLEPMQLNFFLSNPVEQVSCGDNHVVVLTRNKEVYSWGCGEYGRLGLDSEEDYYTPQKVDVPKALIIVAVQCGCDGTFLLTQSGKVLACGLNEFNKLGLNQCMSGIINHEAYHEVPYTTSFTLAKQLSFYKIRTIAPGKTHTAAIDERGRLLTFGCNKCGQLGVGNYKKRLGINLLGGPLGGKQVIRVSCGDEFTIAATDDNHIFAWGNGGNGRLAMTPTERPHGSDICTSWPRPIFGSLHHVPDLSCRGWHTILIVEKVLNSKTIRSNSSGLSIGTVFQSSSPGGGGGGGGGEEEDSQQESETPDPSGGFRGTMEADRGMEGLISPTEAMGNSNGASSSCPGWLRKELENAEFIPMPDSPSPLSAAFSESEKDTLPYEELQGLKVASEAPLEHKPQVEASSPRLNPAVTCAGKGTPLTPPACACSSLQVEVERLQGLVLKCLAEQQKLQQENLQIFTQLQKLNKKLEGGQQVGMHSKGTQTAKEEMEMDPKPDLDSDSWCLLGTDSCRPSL
inactive: nilotinib -0.024 | [1] 0.13 | dasatinib -0.002 | [2] 0.007 | [3] 0.001 | quisinostat -0.042 | tipifarnib -0.018 | [4] 0.033 | [5] 0.003 | [6] -0.026

MT-CYB (UniProt P00156)
inactive: nilotinib 0.063 | [1] -0.081 | dasatinib 0.16 | [2] 0.011 | [3] 0 | quisinostat -0.131 | tipifarnib -0.184 | [4] -0.003 | [5] -0.037 | [6] -0.06

OGT (UniProt O15294)
inactive: nilotinib 0.018 | [1] 0.01 | dasatinib -0.027 | [2] -0.002 | [3] 0.041 | quisinostat -0.067 | tipifarnib -0.012 | [4] 0.026 | [5] 0.009 | [6] -0.023

NAA35 (UniProt Q5VZE5)
inactive: nilotinib -0.019 | [1] 0.014 | dasatinib -0.005 | [2] 0.009 | [3] 0.01 | quisinostat -0.075 | tipifarnib 0.034 | [4] 0.001 | [5] -0.035 | [6] 0.016

NQO1 (UniProt P15559)
Chain of UniProt P15559 (P15559 whole entry, looked up): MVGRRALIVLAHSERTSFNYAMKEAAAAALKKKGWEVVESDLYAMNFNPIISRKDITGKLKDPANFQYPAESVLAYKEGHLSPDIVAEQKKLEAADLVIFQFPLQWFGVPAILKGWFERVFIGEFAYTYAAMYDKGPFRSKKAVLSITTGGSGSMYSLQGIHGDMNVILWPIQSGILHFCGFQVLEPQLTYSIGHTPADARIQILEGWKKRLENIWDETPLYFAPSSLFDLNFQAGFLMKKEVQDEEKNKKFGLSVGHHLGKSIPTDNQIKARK
inactive: nilotinib 0.051 | [1] -0.031 | dasatinib 0.244 | [2] 0.022 | [3] -0.104 | quisinostat 0.021 | tipifarnib 0.042 | [4] 0.042 | [5] -0.027 | [6] 0.056

NFATC1 (UniProt O95644)
inactive: nilotinib -0.048 | [1] -0.055 | dasatinib 0.014 | [2] 0.014 | [3] 0.037 | quisinostat -0.097 | tipifarnib 0.006 | [4] 0.042 | [5] -0.002 | [6] -0.058

PARP14 (UniProt Q460N5)
Chain of UniProt Q460N5 (Q460N5 whole entry, looked up): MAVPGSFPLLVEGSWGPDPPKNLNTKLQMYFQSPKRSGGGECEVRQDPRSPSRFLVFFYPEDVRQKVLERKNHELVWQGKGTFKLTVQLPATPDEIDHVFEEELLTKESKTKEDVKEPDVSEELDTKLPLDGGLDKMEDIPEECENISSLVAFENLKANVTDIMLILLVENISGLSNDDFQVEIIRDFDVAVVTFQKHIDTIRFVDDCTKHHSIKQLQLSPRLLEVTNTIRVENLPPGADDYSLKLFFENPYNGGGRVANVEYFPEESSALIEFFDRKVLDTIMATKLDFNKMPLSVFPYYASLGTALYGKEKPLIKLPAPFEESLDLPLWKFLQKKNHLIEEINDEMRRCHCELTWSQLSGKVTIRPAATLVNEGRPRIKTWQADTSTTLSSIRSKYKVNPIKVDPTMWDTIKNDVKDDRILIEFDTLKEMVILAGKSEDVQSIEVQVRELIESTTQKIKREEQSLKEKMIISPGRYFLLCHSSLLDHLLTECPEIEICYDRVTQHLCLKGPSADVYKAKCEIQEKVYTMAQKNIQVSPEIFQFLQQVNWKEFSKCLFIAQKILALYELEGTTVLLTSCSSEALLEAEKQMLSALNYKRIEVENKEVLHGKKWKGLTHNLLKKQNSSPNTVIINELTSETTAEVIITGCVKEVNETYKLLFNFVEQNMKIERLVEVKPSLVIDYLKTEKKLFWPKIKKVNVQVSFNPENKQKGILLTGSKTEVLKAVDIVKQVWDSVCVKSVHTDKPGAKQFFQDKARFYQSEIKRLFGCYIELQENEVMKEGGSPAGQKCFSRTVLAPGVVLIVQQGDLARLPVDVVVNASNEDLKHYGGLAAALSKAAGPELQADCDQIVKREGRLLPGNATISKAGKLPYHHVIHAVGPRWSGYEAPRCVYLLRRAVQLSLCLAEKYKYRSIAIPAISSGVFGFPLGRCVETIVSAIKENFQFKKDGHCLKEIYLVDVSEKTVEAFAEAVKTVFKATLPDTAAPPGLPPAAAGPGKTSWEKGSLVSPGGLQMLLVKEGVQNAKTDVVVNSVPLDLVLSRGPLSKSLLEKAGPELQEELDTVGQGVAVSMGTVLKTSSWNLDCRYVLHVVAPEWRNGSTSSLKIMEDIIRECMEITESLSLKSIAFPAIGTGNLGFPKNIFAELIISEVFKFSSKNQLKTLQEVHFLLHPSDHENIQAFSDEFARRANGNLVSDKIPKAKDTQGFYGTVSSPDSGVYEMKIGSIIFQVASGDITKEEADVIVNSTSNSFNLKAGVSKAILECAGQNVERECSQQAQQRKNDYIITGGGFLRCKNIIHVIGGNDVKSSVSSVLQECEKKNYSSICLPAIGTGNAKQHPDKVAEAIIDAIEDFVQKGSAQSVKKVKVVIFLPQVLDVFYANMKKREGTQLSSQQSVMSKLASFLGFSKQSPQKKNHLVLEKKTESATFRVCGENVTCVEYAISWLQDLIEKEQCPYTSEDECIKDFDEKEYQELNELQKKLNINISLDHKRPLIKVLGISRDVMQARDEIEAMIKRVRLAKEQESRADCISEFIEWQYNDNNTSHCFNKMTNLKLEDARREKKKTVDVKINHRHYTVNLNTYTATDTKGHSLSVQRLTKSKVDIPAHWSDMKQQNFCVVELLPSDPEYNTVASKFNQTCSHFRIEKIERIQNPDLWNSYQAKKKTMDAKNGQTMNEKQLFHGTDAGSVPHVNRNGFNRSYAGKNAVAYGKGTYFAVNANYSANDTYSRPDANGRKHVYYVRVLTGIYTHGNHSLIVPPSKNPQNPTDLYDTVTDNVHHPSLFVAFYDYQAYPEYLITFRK
inactive: nilotinib 0.004 | [1] -0.022 | dasatinib -0.024 | [2] 0.068 | [3] 0.256 | quisinostat -0.025 | tipifarnib -0.068 | [4] 0.128 | [5] 0.051 | [6] -0.09

OPA1 isoform 2 (UniProt O60313)
inactive: nilotinib 0.026 | [1] -0.008 | dasatinib -0.07 | [2] 0.007 | [3] 0.018 | quisinostat 0.055 | tipifarnib -0.035 | [4] 0.025 | [5] 0.016 | [6] -0.012
